ChEMBL document CHEMBL3988442, “University of Dundee, Small-Polar-MMV Screening Library” (2021)
About 13,000 (27%) of roughly 48,000 compounds showed an effect of 50% or more. The list shows a part of the results.

test system: Wolbachia pipientis; assay: Anti-Wolbachia Cell-Based Screen; assay type: functional; parameters: scale not given: in the data most compounds retested in dose-response had high values; conditions: 5 µM

| SMILES | Percent Effect |
| --- | --- |
| Cc1nnsc1CN(C)C(=O)CN1CC2(CCNCC2)OC1=O | -6.607% |
| CCSCCNc1nc(-c2ccccn2)nc2c1c(C)nn2C | -9.72% |
| Cc1cccc(N(C)S(=O)(=O)c2cc(C(=O)O)cs2)c1 | 112.1% |
| CSCC[C@H](N)C(=O)NCc1cc2n(n1)CCCN(C(=O)C1CCC1)C2 | 51.59% |
| COCCN1CCN(C(=O)C(c2cccc(F)c2)N(C)C)CC1 (stereo not drawn) | -2.953% |
| COCCN(C)CCN1CC2(CCN(C3CCSC3)CC2)OC1=O (stereo not drawn) | -12.17% |
| CN1CCN(C(=O)c2ccnc(N3CCOC(C(F)(F)F)C3)c2)CC1 (stereo not drawn) | 130.4% |
| O=C(CN1CCCC(c2ccn[nH]2)C1)Nc1nc2c(s1)CCC2 (stereo not drawn) | -12.59% |
| O=CO.c1cc2nccc(CC3CCCN(Cc4c[nH]cn4)CC3)c2cn1 (stereo not drawn) | 92.48% |
| CCc1cnc(C)nc1NCC(O)CN1CCCCCC1 (stereo not drawn) | -1.473% |
| Cc1ncsc1C(=O)N1CCCC(c2nccn2Cc2cscn2)C1 (stereo not drawn) | -18.71% |
| CC(C)N1CCC(CNCc2c[nH]nc2C(C)(C)C)C1 (stereo not drawn) | 9.105% |
| CC(C)N1C[C@@H]2OCC(=O)N(Cc3ccccc3)[C@@H]2C1 | 4.027% |
| Cc1ccnc(NC(=O)CSCc2cccnc2)c1 | -2.126% |
| CC(=O)NCC(=O)N1CCc2nc(C)nc(C)c2CC1 | -10.4% |
| CCC(C#N)NC(=O)CCCOc1cccc(C(C)=O)c1 (stereo not drawn) | 2.653% |
| COCCN1C[C@H]2CC[C@@H]1CN(CC(=O)Nc1ccn(C)n1)C2 | 0.2654% |
| COc1cc(N(C)Cc2cccc(-n3cccn3)c2)nc(N)n1 | -41.52% |
| CN(C)CCNC(=O)c1cnc2c(c1)nc(-c1ccccc1Cl)n2C | -9.554% |
| COc1ccc(C(CC(=O)O)NC(=O)c2cc(C)on2)cc1 (stereo not drawn) | 2.487% |
| c1cc(C2CCCN2CC2CCCCC2)n[nH]1 (stereo not drawn) | 159.6% |
| Cc1csc(Nc2cc(C3CN(c4ccncn4)C3)nc(C)n2)n1 | 120.5% |
| CCOC(C)C(=O)NCc1cccc(CN2CCCCCC2)c1 (stereo not drawn) | 0.5451% |

| SMILES | Percent Effect |
| --- | --- |
| COc1cccc(-c2cnnc(N(C)CCC3CCCCO3)n2)c1 (stereo not drawn) | -7.888% |
| Cc1ccc(C(=O)N2CC[C@H](N3CCOCC3)[C@H](CCCO)C2)cc1O | -3.81% |
| CC(O)CN1CCN(C(=O)c2cnn(-c3ccc(Cl)cc3)c2)CC1 (stereo not drawn) | -6.081% |
| CC(=O)Nc1ccc(CN(C)Cc2snnc2C)cc1 | 104.3% |
| CC1CCN(c2ccc3c(-c4ncc(C(=O)O)s4)noc3c2)CC1 | -16.58% |
| O=C(CC(F)(F)F)Nc1cc(F)ccc1OCC1CCCO1 (stereo not drawn) | 91.81% |
| Cc1cnc(N2C[C@@H]3[C@@H](C2)OCC(=O)N3C)nc1 | -11.2% |
| c1ccc(-c2noc(C3CCN(CCCn4cncn4)CC3)n2)cc1 | -0.715% |
| Cc1noc(C[C@@H]2COC[C@H]3CN(S(=O)(=O)C4CC4)C[C@@H]23)n1 | 6.683% |
| CCc1csc(CNC2CCN(c3ccc(C)cc3)CC2)n1 | -9.18% |
| COCCn1c2c(ccc1=O)CCN(C(=O)NC1CC1)CC2 | 105.3% |
| CC(C)(C)OC(=O)NCC1CCN(C(=O)c2ccccc2O)C1 (stereo not drawn) | -1.633% |
| Cc1nn(C(C)(C)C)c(=O)n1CC(=O)NCC(F)(F)F | 1.676% |
| COc1ccc(Br)cc1SCCC(N)=O | 101.3% |
| N#Cc1ccc(S(=O)(=O)NC(=O)C2CC2)c(C(F)(F)F)c1 | 6.344% |
| COCc1cc(CNC(=O)c2c(C)c(C)cc(C)c2C)n[nH]1 | -1.645% |
| COc1cccc(-c2cc(NCCN(C)C)nc3[nH]ccc23)n1 | -69.14% |
| O=C(CC1CC1)N(Cc1cccnc1)CC1CCN(C2CCCC2)CC1 | -16.06% |
| CC(C)(C)CC(=O)N1CC[C@@H](CC(=O)O)[C@@H](CCN2CCCCC2)C1 | -5.604% |
| OC1CCN([C@@H]2CCN(c3nc(-c4ccccc4)no3)C[C@H]2O)CC1 | -5.249% |
| CN(Cc1nc(-c2cccs2)no1)Cc1nc2c(s1)CCCC2 | -10.58% |
| Cc1ncsc1CN1CC[C@H]2OCC[C@@]2(C(=O)N(C)C)C1 | 3.882% |
| CC(c1nc(C2CC2)no1)N1CCN(CCS(C)(=O)=O)CC1 (stereo not drawn) | 9.574% |

| SMILES | Percent Effect |
| --- | --- |
| COc1ccnc(NC(=O)CSCc2cccnc2)c1 | 1.726% |
| Cc1cnn(CC2CN(CC(=O)NCc3ccccn3)CCO2)c1 (stereo not drawn) | -0.3283% |
| COCC1c2nnn(CC3CC3)c2CCN1C(=O)c1ccncn1 (stereo not drawn) | -7.229% |
| CCN(CC(C)C#N)C(=O)CNc1ccc(C(N)=O)c(C)c1 (stereo not drawn) | 94.3% |
| CC(=O)Nc1cccc2c1ccn2CC(=O)NC(C)C | 119.7% |
| COCCCNC(=O)NCc1ccc(C)cc1 | 9.073% |
| N#Cc1ccccc1C(=O)NCCC1CN(Cc2ccco2)CCO1 (stereo not drawn) | 86.72% |
| CCc1cnc(CN2CCCC2c2noc(C3CC3)n2)o1 (stereo not drawn) | 2.963% |
| Cc1nnc(NCC2(c3ccccc3)CCOCC2)c(C#N)c1C | -16.92% |
| COC1CCN(C(=O)c2ccc3ncsc3c2)CC1 | 13.06% |
| CCc1cnc(NCCS(=O)(=O)N(C)C)nc1 | -13.3% |
| O=C(NCC1CCOCC1)[C@H]1C[C@@H]2CCN(Cc3ccccc3)C[C@H]2O1.O=C(O)C(F)(F)F | 108.7% |
| CCOC(C)c1nc(Cn2cc(C)cn2)cs1 (stereo not drawn) | -10.7% |
| CC(C)(O)CCc1cccc(C(=O)N2CCC3(CCOCC3)CC2)c1 | -3.198% |
| CS(=O)(=O)c1ccc(OCCNCc2ccc(F)cc2)cc1 | -11.24% |
| CC(=O)Nc1ccsc1C(=O)N1CC[C@@H]2CC[C@H](C1)N2C | -9.655% |
| Cc1nc(C2CCCN(c3ncc(Br)cn3)C2)no1 (stereo not drawn) | -7.201% |
| O=C(O)C(F)(F)F.O=C1N(Cc2cccnc2)CCC12CCCN(c1ncc(F)cn1)C2 (stereo not drawn) | 109.4% |
| Cc1nn(C)c(C)c1C1CCCN1C(=O)CCNS(C)(=O)=O (stereo not drawn) | 101.1% |
| Cn1c(C2CCCCN2C(=O)CN2CCCC2=O)nc2ccccc21 (stereo not drawn) | 3.336% |
| COC(=O)c1ccc(OC)c(CN2CCN(CC(C)C)C(=O)C2C)c1 (stereo not drawn) | 1.65% |
| c1ccc(-c2nc(CNC3CCc4ncnn4C3)no2)cc1 (stereo not drawn) | 109.8% |
